# Many of the other results were omitted from the sample, so hits are more common in it than they were.
# ST2 IL33 inh: inhibitors of human ST2 (IL1RL1) binding to IL-33, primary screen, biochemical, AlphaLISA; AlphaLISA ST2-Fc/biotin-IL-33 interaction, 1 h; AID 1259354, 2018; inhibition, % for hits at 17 µM; hit rate 2.3% among 78,000; Interleukin-1 receptor-like 1 (Homo sapiens), Q01638; in the data active means inhibition above about 30%
# Target sequence (Q01638 whole entry, looked up): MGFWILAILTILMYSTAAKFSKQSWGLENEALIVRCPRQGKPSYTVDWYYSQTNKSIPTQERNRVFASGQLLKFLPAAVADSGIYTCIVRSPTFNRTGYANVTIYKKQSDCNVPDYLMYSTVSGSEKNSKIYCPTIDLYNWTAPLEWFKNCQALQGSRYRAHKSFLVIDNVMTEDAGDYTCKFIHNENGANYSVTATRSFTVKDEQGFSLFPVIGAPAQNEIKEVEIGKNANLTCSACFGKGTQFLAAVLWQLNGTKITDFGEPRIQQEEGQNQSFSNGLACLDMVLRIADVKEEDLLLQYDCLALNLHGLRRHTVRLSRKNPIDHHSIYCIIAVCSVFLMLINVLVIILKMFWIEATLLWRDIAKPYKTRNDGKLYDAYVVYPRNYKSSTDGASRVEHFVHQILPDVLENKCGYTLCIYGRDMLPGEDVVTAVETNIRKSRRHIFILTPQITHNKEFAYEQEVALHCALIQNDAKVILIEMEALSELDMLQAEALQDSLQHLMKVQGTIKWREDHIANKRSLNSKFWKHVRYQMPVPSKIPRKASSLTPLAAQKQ
# Hits are given with their value; 0 = inactive.
SMILES,ST2 IL33 inh
Cc1nc(C(C)C)cc(N2CCN(Cc3ccc(Cl)s3)CC2)n1,0
Cc1[nH]nc(-c2ccc(S(=O)(=O)Nc3ccc(S(N)(=O)=O)cc3)s2)c1C,0
CC(Nc1ccc(Cl)cc1N)c1ccccc1 (configuration not stated),57%
Cn1c(=O)cc(SCC(=O)Nc2ccc(F)cc2F)c2ccccc21,0
N#Cc1c(-n2cccc2C=O)sc2c1CCCC2,0
Cc1cc(C)n(-c2ccc3cccc([N+](=O)[O-])c3n2)n1,0
COc1ccc(-c2ncnn2-c2sc3c(c2C#N)CCCCC3)cc1OC,44%
COc1cc(O)cc2c1C(=O)CC(c1ccc(O)cc1)O2 (configuration not stated),0
CCC1C(=O)N(C)CCN1C(=O)c1ccc(CSc2ccccn2)cc1 (configuration not stated),0
O=C1NC(=O)N(c2ccccc2)C(=O)C1C(c1ccccc1)c1ccccc1 (configuration not stated),0
O=C(Nc1ccc(Cl)c(Cl)c1)c1cnc2n(c1=O)CCS2,32.0%
Cc1ccc(-c2ccccc2)n1-c1ccc(F)cc1,0
COc1ccccc1NCc1cccs1,32%
O=C1c2ccc([N+](=O)[O-])cc2C(=O)N1CNc1ccccc1Cl,0
CCC1Oc2ccccc2N(CC(=O)NCCN(CC)CC)C1=O (configuration not stated),0
CCCc1cc(NCCOC)n2c(nc3ccccc32)c1C#N,0
Cc1c(Cl)cccc1N=Cc1nc(-c2ccc(Cl)cc2)oc1O,33.0%
CC(Cc1cn(CCCN2CCCC2=O)nn1)c1ccccc1 (configuration not stated),0
O=C(NC(Nc1ccccc1F)C(Cl)(Cl)Cl)c1cccs1 (configuration not stated),0
CC(C)Cn1cnc2c(N)nc3ccccc3c21,41%
CC(C)COc1ccc2c(c1)c1c3n2CCNC3CCC1 (configuration not stated),0
O=C(NC1CCCCC1)N1Cc2[nH]cnc2C[C@H]1c1nc(-c2ccc3ccccc3c2)no1,0
O=c1c2c(-c3ccc(Br)cc3)csc2ncn1-c1ccccc1,0
Cc1nonc1CC(=O)N(C)Cc1nc2ccc(Cl)cc2[nH]1,0
CCOc1ccc(N=CNc2ccc(OCC)cc2)cc1,0
SMILES,ST2 IL33 inh
CC(C)CN(CC(C)C)S(=O)(=O)c1ccc(C(=O)Nc2nnc(-c3ccc(F)cc3)o2)cc1,0
COc1ccc(CNC(=O)C[C@@H]2C[C@@H](C(C)C)[C@H](CNC(=O)c3ccc(C#N)cc3)C=C2C)cc1,0
O=C(c1cccn2c(=O)c3sccc3nc12)N1CCN(c2ccc(Cl)cc2)CC1,0
COc1ccc(-c2cn3c4c(=O)n(C)c(=O)n(C)c4nc3n2-c2cccc(Cl)c2)cc1,0
CCc1ccc(CN2CCC(N3CCCC(C(=O)N4CCCC4)C3)CC2)o1 (configuration not stated),0
Cc1nn(CCCC(=O)Nc2ccc(F)cc2F)c(C)c1[N+](=O)[O-],0
CC(=O)NC(=O)c1cc2ccccc2oc1=Nc1ccc(F)cc1,0
COc1ccc(CNc2oc(COc3ccc(Cl)cc3)nc2C#N)cc1,0
O=C(NCc1ccc(Cl)cc1)C(=O)Nc1ccc([N+](=O)[O-])cc1,0
Cc1[nH]cnc1-c1c(-c2ccccc2)ncn1C,0
CCN(CC)C(c1cccs1)c1c(O)[nH]c(=O)[nH]c1=O (configuration not stated),0
CCOc1ccccc1/C=C1/SC(=O)NC1=O,0
O=C1CC2(CCN(Cc3ccc(OCc4ccccn4)cc3)CC2)CN1,0
COc1ccc(OCCOc2cccc(C=O)c2)cc1,0
COc1ccc(C(=O)Nc2cccc(Cl)c2)cc1,0
CCc1ccc(OCC(O)CNC(C)C)cc1 (configuration not stated),0
CN1CCN(c2nc3c(c(=O)n(C)c(=O)n3C)n2Cc2ccc(Cl)c(Cl)c2)CC1,0
COc1cccc(Nc2nc3ccccc3nc2NS(=O)(=O)c2ccc(NC(C)=O)cc2)c1,37.0%
O=[N+]([O-])c1cc(C=Nc2ccc(Br)cc2)ccc1Br,0
Cc1cnc(CNC(=O)CCSc2ccc3c(c2)OCCO3)cn1,0
O=c1c2ccccc2nc2c3ccccc3c(Sc3nnc4ccccn34)nn12,0
COc1ccc(C(C)NC(=O)c2ccc(NC(C)=O)c(C)c2)cc1F (configuration not stated),0
O=C1C2=C(Nc3[nH]n(-c4ccccc4)c(=O)c3C2c2ccc([N+](=O)[O-])cc2)c2ccccc21 (configuration not stated),47%
Cc1ccc2c(c1)c1nc3ccccc3nc1n2CCN1CCOCC1,0
O=C(COC(=O)c1cccc(Br)c1)c1ccc(Br)cc1,0
SMILES,ST2 IL33 inh
O=C1CCCC2=C1C(c1ccc(Br)cc1)Nc1ccccc1N2 (configuration not stated),0
COc1ccccc1Nc1cc(C(F)(F)F)nc2c(OC)ccc(OC)c12,39%
CCOc1ccc(C2C3=C(CCCC3=O)NC3=C2C(=O)c2ccccc23)cc1 (configuration not stated),36.0%
CCOc1cc2c(cc1OCC)C1C(C(=O)N3CCCCCC3)c3ccccc3C(=O)N1CC2 (configuration not stated),0
COc1ccc(NC(=O)CCS(=O)(=O)c2cccc3nsnc23)cc1,0
COc1ccc2nc(N3CCC(C(=O)NCCN4CCOCC4)CC3)sc2c1,0
COc1cccc(/C=C2\SC(N3CCN(C)CC3)=NC2=O)c1OC,0
CN(C)c1ccc(/C=C2/SC(=Nc3ccccc3Cl)NC2=O)cc1,39%
COc1ccc(CCN2CC(NC(=O)c3ccc(C)nc3)CC2=O)cc1 (configuration not stated),0
CC(C)(C)c1ccc(N2CC(C(=O)O)CC2=O)cc1 (configuration not stated),0
CCCNC(=O)C1CCC(Cn2c(=O)c3sccc3n(CC(=O)N3CCCCCC3)c2=O)CC1 (configuration not stated),0
CC1(C)CC(=O)C2=C(C1)Nc1ccccc1NC2c1cccc(Cl)c1Cl (configuration not stated),0
COc1ccccc1-c1cc(C(F)(F)F)nc(S(C)(=O)=O)n1,0
O=C(Nc1ccc(N2CCCC2)cc1)c1cc(I)ccc1Cl,51%
CC1=CC(=O)C=C(C)C1=NOC(=O)c1ccc([N+](=O)[O-])cc1[N+](=O)[O-],0
Cn1c(=O)c2c(-c3ccccc3)n3ncccc3c2n(C)c1=O,0
Cc1ccc(Cl)cc1-n1c(CCN)n[nH]c1=O,0
Cn1cc(CC(=O)NCc2ccco2)c2ccccc21,0
OCCN=c1scc(-c2ccc(Br)cc2)n1-c1ccccc1,39%
Cc1cc(C)c(S(=O)(=O)N2CCN(c3cc(-c4ccccc4C)ncn3)CC2)cc1C,0
CCOc1ccc(C(=O)c2cccc([N+](=O)[O-])c2)cc1,31%
O=C(CC(Nc1ccccc1)c1ccccc1)c1ccccc1 (configuration not stated),0
O=C(Nc1ccccc1)N1C[C@@H]2C[C@H](C1)c1ccc(-c3ccc(OC(F)(F)F)cc3)c(=O)n1C2,33.0%
Cc1cccc(C(=O)Nc2ccc(Cl)c(Cl)c2)c1,0
C(=C\c1nnc(-c2ccccc2)o1)/c1ccccc1,34%
COc1cc(CN2CCC(C)CC2)c([N+](=O)[O-])cc1OC,0
CCOc1ccc(S(=O)(=O)N=C2C=C(Nc3ccccc3)C(=O)c3ccccc32)cc1,87%

# Bioassay records (PubChem)
